Most compounds without a hit are left out; they make up all but 1.2% or so of the library.
NCOA3 inh: inhibitors of human steroid receptor coactivator 3 (SRC3). AID 588352. inhibition, % at 3.6 µM. HEK293 GAL4-SRC3 luciferase reporter, luminescence. 360,000 compounds, 0.17% hits. Q9Y6Q9;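 active means inhibition above a per-campaign cutoff, the mean of all compounds plus 3 SD, cut at about 60% in these data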;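 further: 0% = DMSO-treated cells and 100% = gossypol-treated cells at 36 µM; higher means less SRC3-driven luciferase light from the GAL4 reporter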
LMP1 NFkB inh: Epstein-Barr LMP1 NF-kappaB reporter inhibition; LMP1-induced NF-kappaB luciferase reporter cells, luminescence; inhibition, % at 12.5 µM; 350,000 compounds, 0.69% hits; AID 504558; in the data active means inhibition above about 41%; inconclusive means no clear call, values can overlap the other calls;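 further: 0% = neutral control wells and 100% = reference inhibitor control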
NCOA1 inh: inhibits human SRC1 coactivator. HEK293 GAL4-SRC1 luciferase reporter, luminescence. inhibition, % at 3.6 µM. 360,000 compounds, 0.12% hits;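 active means inhibition above the campaign mean plus 3 SD, with each screening campaign given its own cutoff, cut at about 60% in these data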;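 further: 0% = DMSO treated cells and 100% = gossypol at 36 µM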
Target sequence (Q15788 whole entry, looked up, the tested form may be a part): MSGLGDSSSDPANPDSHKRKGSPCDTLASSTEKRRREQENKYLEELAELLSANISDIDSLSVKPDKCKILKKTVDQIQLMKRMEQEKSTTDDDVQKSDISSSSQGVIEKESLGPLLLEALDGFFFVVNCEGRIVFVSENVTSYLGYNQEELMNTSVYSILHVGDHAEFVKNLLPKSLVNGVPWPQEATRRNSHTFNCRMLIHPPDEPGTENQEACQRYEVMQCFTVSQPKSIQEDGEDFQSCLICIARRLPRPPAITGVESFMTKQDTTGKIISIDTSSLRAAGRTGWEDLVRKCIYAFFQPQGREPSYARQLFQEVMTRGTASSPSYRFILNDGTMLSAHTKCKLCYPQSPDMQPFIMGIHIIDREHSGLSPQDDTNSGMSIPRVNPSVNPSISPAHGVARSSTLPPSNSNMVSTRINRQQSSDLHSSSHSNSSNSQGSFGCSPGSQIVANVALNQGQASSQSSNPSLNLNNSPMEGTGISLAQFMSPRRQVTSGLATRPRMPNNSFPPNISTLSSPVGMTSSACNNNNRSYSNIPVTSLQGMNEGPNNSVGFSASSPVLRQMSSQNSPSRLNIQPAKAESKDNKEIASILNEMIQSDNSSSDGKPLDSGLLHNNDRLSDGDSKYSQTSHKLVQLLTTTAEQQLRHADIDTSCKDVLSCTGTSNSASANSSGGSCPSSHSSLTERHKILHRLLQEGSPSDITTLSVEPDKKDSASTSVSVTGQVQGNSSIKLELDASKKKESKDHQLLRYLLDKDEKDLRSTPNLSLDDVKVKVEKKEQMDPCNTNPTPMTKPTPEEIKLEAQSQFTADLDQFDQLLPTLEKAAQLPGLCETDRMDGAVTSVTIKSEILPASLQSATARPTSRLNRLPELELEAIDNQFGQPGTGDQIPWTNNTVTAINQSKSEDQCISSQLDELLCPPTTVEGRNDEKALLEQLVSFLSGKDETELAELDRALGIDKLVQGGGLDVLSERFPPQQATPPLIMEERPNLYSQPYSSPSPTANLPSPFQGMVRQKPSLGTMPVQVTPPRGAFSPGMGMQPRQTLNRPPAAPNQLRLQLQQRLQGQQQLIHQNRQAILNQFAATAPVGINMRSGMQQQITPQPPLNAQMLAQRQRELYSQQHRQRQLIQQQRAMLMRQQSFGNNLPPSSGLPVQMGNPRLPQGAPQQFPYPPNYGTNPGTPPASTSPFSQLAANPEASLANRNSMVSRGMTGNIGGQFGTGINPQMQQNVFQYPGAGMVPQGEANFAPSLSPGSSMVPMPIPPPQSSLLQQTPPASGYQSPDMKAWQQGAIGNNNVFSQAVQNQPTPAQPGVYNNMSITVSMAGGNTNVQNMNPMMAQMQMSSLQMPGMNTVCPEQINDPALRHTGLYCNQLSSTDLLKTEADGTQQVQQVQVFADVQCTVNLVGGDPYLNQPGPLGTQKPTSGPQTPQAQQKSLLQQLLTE
Shn3 inh set2: Schnurri-3 reporter inhibition in Clone20 osteoblasts | Clone20 osteoblast Shn3 3'UTR firefly luciferase, 24 h | inhibition, % at 12.5 µM | 360,000 compounds, 0.52% hits;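 active means mean inhibition of at least 75% with every replicate also reaching 75%; inconclusive means mean inhibition at least 75% but some replicate below; inactive means mean inhibition below 75%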;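 further: 0% = median of neutral control wells and 100% = pilot-screen positive control compound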
SRC2 inh: human SRC2 (NCOA2) inhibition; Q15596; 370,000 compounds, 0.17% hits; AID 651957; inhibition, % at 9 µM; HEK293 GAL4-SRC2 luciferase reporter, luminescence;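 active means inhibition above the mean inhibition of all tested compounds plus 3 SD, set per campaign, cut at about 52% in these data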;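 further: 0% = DMSO treated cells and 100% = cells given Gossypol at 36 µM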
LRH-1 inv ag: inverse agonists of human LRH-1 (NR5A2). O00482. HEK293T StAR-luciferase reporter, LRH-1 transfected, 24 h. inhibition, % at 3.6 µM. 360,000 compounds, 0.13% hits. AID 602396;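 active means inhibition above the mean inhibition of all tested compounds plus 3 SD, cut at about 73% in these data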;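 further: 0% = DMSO wells and 100% = reporter-only cells lacking LRH-1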
* hit, by the source's call.

COc1ccc(Cn2cc(COC(=O)NCCc3c[nH]c4ccccc34)nn2)cc1 was read as SRC2 inh -3.
Screening COc1ccc(Cn2cc3c(-c4ccc(F)cc4)nnc-3c3cc(OC)c(OC)cc32)cc1 returned NCOA3 inh 1, LMP1 NFkB inh 69*, NCOA1 inh 13, Shn3 inh set2 -4, SRC2 inh 7 and LRH-1 inv ag 22.
Screening Brc1ccc(-c2cn3nc4c(nc3n2)CCCC4)cc1 returned NCOA3 inh -81, LMP1 NFkB inh 38, NCOA1 inh -104, Shn3 inh set2 12, SRC2 inh -20 and LRH-1 inv ag -99.
For O=C(N/N=C/c1sc(N2CCOCC2)nc1-c1ccccc1)c1cccc(S(=O)(=O)N2CCOCC2)c1 the results were NCOA3 inh 72*, LMP1 NFkB inh 30, NCOA1 inh 66*, Shn3 inh set2 84, SRC2 inh 6 and LRH-1 inv ag 75*.
`COc1cccc(N2CCN(c3ncnc4c3[nH]c3ccccc34)CC2C)c1` (stereo unspecified) gave SRC2 inh 61*.
Screening c1ccc(CNc2c(-c3cccc(SC4CCCCC4)c3)nc3ccccn23)cc1 returned NCOA3 inh 1, LMP1 NFkB inh -4, NCOA1 inh -29, Shn3 inh set2 90*, SRC2 inh -22 and LRH-1 inv ag 6.
`Cc1cccc(Cn2cc(COC(=O)NCCc3ccccc3)nn2)c1` gave SRC2 inh -22.
O=c1oc2ccccc2c(O)c1/C=N/c1ccccn1 was read as NCOA3 inh 11, LMP1 NFkB inh 50*, NCOA1 inh -30, Shn3 inh set2 -4, SRC2 inh -9 and LRH-1 inv ag 15.
`CCN(CC)C(=O)C1CCCN(c2ccc([N+](=O)[O-])cc2[N+](=O)[O-])C1` (stereo unspecified) gave NCOA3 inh 11, LMP1 NFkB inh 52*, NCOA1 inh 9, Shn3 inh set2 82, SRC2 inh 5 and LRH-1 inv ag 11.
Screening O=C(N/N=C/c1c(O)ccc2ccccc12)c1ccc(CO)nc1 returned NCOA3 inh 34, LMP1 NFkB inh 19, NCOA1 inh 10, Shn3 inh set2 82, SRC2 inh 30 and LRH-1 inv ag 39.
`Cc1c(CCOC(=O)C23CC4(C)CC(C)(CC(C)(C4)C2)C3)sc[n+]1CC(=O)c1ccccc1` gave NCOA3 inh 14, LMP1 NFkB inh -14, NCOA1 inh 14, Shn3 inh set2 90*, SRC2 inh -11 and LRH-1 inv ag -9.
Screening COc1cc(NC(=O)C2CCCN(S(=O)(=O)c3cccc4cccnc34)C2)cc(OC)c1 (stereo unspecified) returned SRC2 inh 1.
Screening COc1ccc(C(=O)c2[nH]c(N)c(C(=O)c3c[nH]c4ccccc34)c2-c2ccc(OC)cc2)cc1 returned SRC2 inh -27.
Cc1cc(Sc2nnc(/N=C/N(C)C)s2)c2ccccc2n1 was read as NCOA3 inh 48, LMP1 NFkB inh 70*, NCOA1 inh 28, Shn3 inh set2 -10, SRC2 inh 50 and LRH-1 inv ag -29.
Screening Oc1c(C(Nc2cccc(C(F)(F)F)c2)c2ccncc2)ccc2cccnc12 (stereo unspecified) returned NCOA3 inh 20, LMP1 NFkB inh 53*, NCOA1 inh -60, Shn3 inh set2 97*, SRC2 inh -1 and LRH-1 inv ag 20.
Screening O=C(C1CC(Cl)CN1S(=O)(=O)c1ccc(Cl)cc1)N1CCOCC1 (stereo unspecified) returned NCOA3 inh 18, LMP1 NFkB inh -4, NCOA1 inh -2, Shn3 inh set2 11, SRC2 inh -6 and LRH-1 inv ag 19.
`Clc1ccc([C@H]2OC[C@@]3(CNCCc4c[nH]c5ccccc45)CS[C@H](c4ccc(Cl)cc4)N23)cc1` gave SRC2 inh -8.
`O=C(/C=C/c1ccccc1)Nc1cccc(C(=O)O)c1` gave NCOA3 inh -102, LMP1 NFkB inh 80*, NCOA1 inh -119, Shn3 inh set2 69, SRC2 inh -24 and LRH-1 inv ag -229.
CCCCC(=O)NC(c1ccc(N(CC)CC)cc1)c1ccc2cccnc2c1O (stereo unspecified) was read as NCOA3 inh 17, LMP1 NFkB inh 82*, NCOA1 inh 38, Shn3 inh set2 94*, SRC2 inh 11 and LRH-1 inv ag 4.
`COC(=O)C1=CO[C@@H](C)[C@H]2CN3CCc4c([nH]c5ccccc45)[C@@H]3C[C@H]12` gave NCOA3 inh -2, LMP1 NFkB inh 78*, NCOA1 inh -1, Shn3 inh set2 19, SRC2 inh 13 and LRH-1 inv ag 5.
Screening CCOC(=O)Cc1ccc(NC(=O)c2ccc(C(C)(C)C)cc2)cc1 returned NCOA3 inh 9, LMP1 NFkB inh 5, NCOA1 inh 3, Shn3 inh set2 77, SRC2 inh 78* and LRH-1 inv ag 29.
`C[n+]1c(-c2ccccc2)cc2c(=Cc3ccc([N+](=O)[O-])cc3)c3ccccc3n21` gave NCOA3 inh 5, LMP1 NFkB inh -5, NCOA1 inh 0, Shn3 inh set2 53, SRC2 inh -10 and LRH-1 inv ag -1.
CCOc1ccc(CCNC(=O)CCn2ccc3cc(S(=O)(=O)N4CCCC4)ccc32)cc1 was read as NCOA3 inh 1, LMP1 NFkB inh 72*, NCOA1 inh 1, Shn3 inh set2 21, SRC2 inh 8 and LRH-1 inv ag -10.
`COC(=O)N1Cc2ccnnc2CC1c1ccccc1-c1ccc(OC)cc1` (stereo unspecified) gave SRC2 inh -20.
Screening Cc1ccccc1-n1nc(C(=O)c2cccs2)cc(-c2nc3ccccc3[nH]2)c1=N returned NCOA3 inh -12, LMP1 NFkB inh 15, NCOA1 inh -5, Shn3 inh set2 17, SRC2 inh -34 and LRH-1 inv ag 18.
Screening COc1ccc(OC)c(CN2C(=O)CCCC2(C)c2nnnn2C2CCCC2)c1 (stereo unspecified) returned SRC2 inh -1.
`CCc1ccc(-c2cc(C(=O)Nn3cnnc3)c3ccccc3n2)cc1` gave NCOA3 inh -60, LMP1 NFkB inh 77*, NCOA1 inh -69, Shn3 inh set2 15, SRC2 inh -28 and LRH-1 inv ag -84.
Screening Cc1cc(=O)[nH]c(N/N=C/c2ccccc2Cl)n1 returned NCOA3 inh -20, LMP1 NFkB inh -5, NCOA1 inh -16, Shn3 inh set2 -3, SRC2 inh -5 and LRH-1 inv ag -1.
For COc1c(Br)cc(Br)cc1/C=N/NC(=O)c1cccnc1 the results were NCOA3 inh 4, LMP1 NFkB inh -7, NCOA1 inh 14, Shn3 inh set2 -1, SRC2 inh 10 and LRH-1 inv ag 10.
Screening CC(C)(C)OC(=O)NCC(=O)N1CCC(C(=O)O)CC1 returned NCOA3 inh 9, LMP1 NFkB inh 5, NCOA1 inh 10, Shn3 inh set2 -4, SRC2 inh 10 and LRH-1 inv ag 3.

Assay outcomes (PubChem)
